Laboratory results reported in paper PMC12431657, “Discovery and mechanistic insights of dibenzoylmethane as a broad spectrum inhibitor of coronavirus” (PLOS Pathogens, 2025).
Where two headings read alike, the source gives them in different places. About 95 (3%) of roughly 3,300 compounds showed an effect of 50% or more. The sample holds strong results, similar compounds and a random draw of the others, so the mix is not that of the screen.

Tested on: HCoV-229E
Parameters: species or system Huh-7; HTS, protection from HCoV-229E induced cell death, luminescent cell viability (CellCounting-Lite 2.0), inhibition rate
Conditions: 24 h post infection, 1 h compound pre-incubation, 10 µM, inhibitor

| SMILES | 229E Inhibition rate [%] | 229E Inhibition rate (229E Inhibition rate, 24 h) [%] |
| --- | --- | --- |
| O=C(/C=C/c1ccc(O[C@@H]2O[C@H](CO)[C@@H](O)[C@H](O)[C@H]2O[C@@H]2OC[C@](O)(CO)[C@H]2O)cc1)c1ccc(O)cc1O [Isoliquiritin apioside] | 63.8 |  |
| COc1cc(-c2coc3cc(O)c(OC)c(O)c3c2=O)cc(O)c1OC [Irigenin] | 11.4 |  |
| C[C@@H]1CC[C@]2(C(=O)O[C@@H]3O[C@H](CO)[C@@H](O)[C@H](O)[C@H]3O)CC[C@]3(C)C(=CC[C@@H]4[C@@]5(C)CC[C@H](O)[C@](C)(C(=O)O)[C@@H]5CC[C@]43C)[C@@H]2[C@]1(C)O [Ilexsaponin A] | 58.5 |  |
| Cc1cc(C(=O)O)ccc1O [4-Hydroxy-3-methylbenzoic acid] | 61.9 |  |
| CC1(C)C=Cc2c(ccc3c2OC[C@@H](c2ccc(O)cc2O)C3)O1 [Glabridin] | 54.3 |  |
| CCc1ccc(O)cc1 [4-Ethylphenol] | 20.1 |  |
| CC1(C)[C@@H](O[C@H]2O[C@H](C(=O)O)[C@@H](O)[C@H](O)[C@H]2O[C@@H]2O[C@H](C(=O)O)[C@@H](O)[C@H](O)[C@H]2O)CC[C@]2(C)[C@H]3C(=O)C=C4[C@@H]5C[C@@](C)(C(=O)O)CC[C@]5(C)CC[C@@]4(C)[C@]3(C)CC[C@@H]12 [Diammonium Glycyrrhizinate] |  | 0 |
| COc1ccc(-c2oc3c(CC=C(C)C)c(O)cc(O)c3c(=O)c2O)cc1 [Icaritin] | 8.6 |  |
| O=C(O)[C@H]1O[C@@H](Oc2cc(O)c3c(=O)cc(-c4ccc(O)c(O)c4)oc3c2)[C@H](O)[C@@H](O)[C@@H]1O [Luteolin 7-O-glucuronide] | 11.2 |  |
| O=C(O)/C=C/c1ccccc1 [Cinnamic acid] |  | 21 |
| C[C@@H]1CC[C@]2(C(=O)O[C@@H]3O[C@H](CO)[C@@H](O)[C@H](O)[C@H]3O)CC[C@]3(C)C(=CC[C@@H]4[C@@]5(C)CC[C@H](O)[C@@](C)(CO)[C@@H]5CC[C@]43C)[C@@H]2[C@]1(C)O [Pedunculoside] | 10.8 |  |
| CC(=O)c1ccc(O)c(C)c1 [4'-Hydroxy-3'-methylacetophenone] | 11.7 |  |
| CCCCCC(C)C(=O)O (stereo not drawn) [2-Methylheptanoic acid] | 47.5 |  |
| CC(C)(O)CC[C@@H](O)[C@](C)(O)[C@H]1CC=C2C3=C(CC[C@@]21C)[C@@]1(C)C[C@H](O)[C@H](O)C[C@H]1C(=O)C3 [Podecdysone B] | 11.2 |  |
| COc1cc(C(=O)O)ccc1O [Vanillic acid] | 50 |  |
| Cc1ncc(CO)c(C(=O)O)c1O [4-Pyridoxic acid] | 22.7 |  |
| CC(C)c1cc2c(c(O)c1O)[C@@]13CCCC(C)(C)[C@@H]1[C@H](OC3=O)[C@H]2O [Rosmanol] | 0 |  |
| O=C(/C=C/c1ccc(O)c(O)c1)O[C@H]1[C@H](O)C[C@](O)(C(=O)O)C[C@H]1O [Cryptochlorogenic acid] | 7.4 |  |

| SMILES | 229E Inhibition rate [%] | 229E Inhibition rate (229E Inhibition rate, 24 h) [%] |
| --- | --- | --- |
| COC(=O)c1ccc(OC)c(O)c1 [Methyl isovanillate] | 12.8 |  |
| O=c1cc(-c2ccccc2)oc2cc(O)cc(O)c12 [Chrysin] | 0 |  |
| COc1ccc(-c2cc(=O)c3c(O)cc(O)cc3o2)cc1-c1c(O)cc(O)c2c(=O)cc(-c3ccc(O)cc3)oc12 [Bilobetin] | 22.4 |  |
| CC(C)(O)[C@H]1CC[C@@](C)([C@H]2[C@@H](O)C[C@@]3(C)[C@@H]4C[C@H](O)[C@H]5C(C)(C)[C@@H](O)CC[C@@]56C[C@@]46CC[C@]23C)O1 [Cyclogalegenin] | 12.6 |  |
| CCCCCCCCCCCCCCCCC(C(=O)O)C(O)(CC(=O)O)C(=O)O (stereo not drawn) [Agaric acid] | 18.4 |  |
| CC(C)(O)CCc1c(O)cc(O)c2c(=O)c(O)c(-c3ccc(O)cc3)oc12 [Noricaritin] | 14.9 |  |
| O=C(/C=C/c1ccc(O[C@@H]2O[C@H](CO)[C@@H](O)[C@H](O)[C@H]2O)cc1)c1ccc(O)cc1O [Isoliquiritin] | 27.7 |  |
| Cc1ncc(C[n+]2csc(CCOP(=O)(O)O)c2C)c(N)n1 [Thiamine monophosphate (chloride) (dihydrate)] | 12.1 |  |
| COc1cc2c(cc1OC)[C@@H](Cc1ccc(Oc3cc(C[C@@H]4c5cc(OC)c(OC)cc5CCN4C)ccc3O)cc1)N(C)CC2 [Dauricine] | 3.6 |  |
| O=C(O)C(O)Cc1ccccc1 (racemic) [DL-3-Phenyllactic acid] | 22.4 |  |
| c1cc2c(cc1[C@H]1OC[C@H]3[C@@H]1CO[C@@H]3c1ccc3c(c1)OCO3)OCO2 [Sesamin] | 15.4 |  |
| COc1cc2c(cc1O)CCN1Cc3c(ccc(OC)c3OC)C[C@@H]21 [Corypalmine] | 8.4 |  |
| CC1(C)CC[C@]2(C(=O)O[C@@H]3O[C@H](CO[C@@H]4O[C@H](CO)[C@@H](O)[C@H](O)[C@H]4O)[C@@H](O)[C@H](O)[C@H]3O)CC[C@]3(C)C(=CC[C@@H]4[C@@]5(C)CC[C@H](O[C@@H]6OC[C@H](O)[C@H](O)[C@H]6O)[C@@](C)(CO)[C@@H]5CC[C@]43C)[C@@H]2C1 [Asperosaponin VI] | 56.6 |  |
| O=c1cc(-c2ccc(O)c(O)c2)oc2cc(O)cc(O)c12 [Luteolin] | 0 |  |
| CCC/C=C1\OC(=O)C2=C1CC[C@H]1[C@H]3C=C4C(=O)O/C(=C\CCC)[C@@]4(CC3)[C@@H]21 [Levistolide A] | 60.4 |  |
| COc1cc([C@@H]2OC[C@@H]3[C@H]2CO[C@H]3c2cc(OC)c(O)c(OC)c2)cc(OC)c1O [(-)-Syringaresinol] | 16.7 |  |
| C[C@@H]1O[C@H]2O[C@H]3[C@@H](OC[C@H](O)[C@@H]3O)OC(=O)[C@]34CCC(C)(C)C[C@H]3C3=CC[C@@H]5[C@@]6(C)C[C@H](O)[C@H](O[C@@H]7O[C@H](CO)[C@@H](O)[C@H](O)[C@H]7O[C@@H]7OC[C@H](OC(=O)C[C@](C)(O)CC(=O)O[C@@H]1[C@@H](O[C@@H]1OC[C@@H](O)[C@H](O)[C@H]1O)[C@H]2O)[C@H](O)[C@H]7O)[C@@](C)(CO)[C@@H]6CC[C@@]5(C)[C@]3(C)C[C@H]4O [Tubeimoside II] | 0.9 |  |
| c1cc2c(cc1[C@H]1OC[C@@H]3[C@H]1CO[C@H]3c1ccc3c(c1)OCO3)OCO2 [(-)-Asarinin] | 9.2 |  |
